Laboratory results: PubChem BioAssay (NCI)
Where “and” joins values, the source holds several entries; their conditions need not be identical. Identical values can stand only once. The panel holds about 79,000 compounds, 15% with a hit somewhere; the sample as a whole holds those more often. More than one record can exist for a structure, and the calls need not agree. Calls of active or inactive are those of the source. No stated cut-off is given here; in the data, active means growth inhibition above about 70%; inactive means the rest.

Assay: NCI Yeast Anticancer Drug Screen. Data for the rad50 strain (AID 155);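 further: 0% = growth of vehicle-only cultures of the same strain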
Conditions: S. cerevisiae rad50 strain growth inhibition; at 50.0 µM (retest, dose inferred, filed as 5.0); stronger effect = higher value
Procedure, shortened: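 Readout: growth inhibition relative to vehicle-treated cultures. Compound exposure was carried out in a genetically defined yeast strain deficient in DNA damage repair.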

Compound | growth inhibition
COc1ccc(/C=C2\CCc3ccccc3C2=O)cc1OC | 51% (inactive)
CC(C)c1ccc(O)c(=O)cc1 | 42% (inactive) and 28% (inactive) and -1% (inactive)
OCC(O)C(O)C(O)C(O)c1nc2ccccc2[nH]1 (stereo not given) | -1% (inactive) and -19% (inactive)
CC(=O)CC[N+](C)(C)C | 100% (active)
O=C(O)[C@H]1[C@@H](C2CCCCC2)O[C@@H](C2CCCCC2)O[C@H]1C(F)(F)F | 61% (inactive)
CN(NC(=O)/C(=C/C=C/c1ccccc1)NC(=O)c1ccccc1)C1=C(Cl)C(=O)[N+](c2ccccc2)=CC1 | 30% (inactive)
CCCCOc1ccc(Nc2c3ccccc3nc3ccccc23)cc1 | 96% (active)
N#C/C(=C1C=C/C(=N\O)C(Cl)=C\1)c1ccccc1 | 76% (active)
COc1cccc2c1C(=O)c1c(O)c3c(c(O)c1C2=O)CC(O)(C(=O)CO)CC3OC1CC(N)C(O)C(C)O1 (stereo not given) | 13% (inactive) and 18% (inactive) and 91% (active)
COc1ccc(C(=O)OCCc2ccccc2)cc1 | 23% (inactive)
Cc1c2ccncc2c(C)c2c1oc1ccccc12 | 88% (active)
CCCC#CCOC(=O)c1cc([N+](=O)[O-])cc([N+](=O)[O-])c1 | 99% (active)
Nc1nc(Nc2ccccc2)nc(Nc2ccccc2)n1 | 7% (inactive)
COc1ccc(/C=C2\S/C(=N/Nc3nc(-c4ccccc4)cs3)NC2=O)cc1OC | 93% (active)
CCCCCCCCCCCC[N+](C)(C)Cc1ccccc1 (tested in a mixture with another compound) | 99% (active)
